Among the data in PubChem BioAssay (Tox21) are outcome values, retold here.

The source made the active and inactive calls. Calls come from the whole dose curve; as a rule, active = well fitted curve in the direction sought with a large enough effect in the repeat runs; inconclusive = weak or mixed curves; inactive = flat fitted curve, though single readings scatter.

The nature of this assay: qHTS assay to test for compound auto fluorescence at 590 nm (red) in HEK293 cells (AID 720679). Particulars: red autofluorescence 540/590 nm; series mostly up to 46 µM. From the text:
National Center for Advancing Translational Sciences [NCATS]
NIH Chemical Genomics Center [NCGC]
U.S. Environmental Protection Agency [EPA]
National Institutes of Environmental Health Sciences [NIEHS]
National Toxicology Program [NTP]
U.S. Food and Drug Administration [FDA]
Compound auto fluorescence often interferes with screening of the compound library against various biological targets and signaling pathways. Some of these compounds may have fluorophoric properties. Such properties may interfere with the assay outputs resulting in false positives and/or negatives. To decrease such complications and ensure the compound activities are relevant in terms of biological response, the Tox21 10K compound library was screened for auto fluorescence.
From the fluorophores used as reporter signals in our screening assays, the auto fluorescence equivalencies of compounds against three fluorophores have been evaluated: Triamterene, Fluorescein and Rose Bengal sodium for blue, green and red fluorescence, respectively. The fluorescence intensities were measured using Excitation/Emission wavelengths at 405/460nm, 485/535nm and 540/590nm for blue, green and red labels, respectively. This assay includes the red fluorescence data.
Tox21 Assay Protocol Summary:
2,000 HEK293 cells in 5 uL of culture medium containing 10% dialyzed FBS per well were dispensed into black wall/clear bottom 1536-well plates using a Multidrop Combi Dispenser (Thermo Scientific). The assay plates were incubated for 4-5 hr at 37C to allow cell attachment to the well bottom, followed by the transfer of 23 nL compound or DMSO vehicle by a pintool work station (Kalypsys, San Diego, CA). After the assay plates were incubated overnight at 37C and 5% CO2, fluorescence intensities in the assay plates were measured by an Envision (PerkinElmer, Shelton, CT) plate reader using three labels for measuring blue, green and red fluorescence at […] 460, 535 and 590nm respectively.
Background: In qHTS, concentration-response curves come from the screen itself.
Consider `CC(C)(CC(=O)O)C(=O)O`, for which the call was inactive.
Consider `NCCCNCCSP(=O)(O)O`, for which the call was inactive.
Next, `O=C(O)Cc1ccc(CCNS(=O)(=O)c2ccc(Cl)cc2)cc1`: “inactive”.
Consider `CCC(=O)OC(C)c1ccccc1` (stereo not given), for which the result was inactive.
Consider `CC(=O)CC(C)C`, for which the compound was called inactive.
Consider `OCCCC1CCCCC1`, for which the call was inactive.
With `Cc1cc(O)cc2c1O[C@](C)(CCC[C@H](C)CCC[C@H](C)CCCC(C)C)CC2`, the call was inactive.
As for `CC(C)(C)NCCNC(C)(C)C`, the compound was called inactive.
Take `Nc1cc(=O)[nH]c(N)n1`: the outcome was inactive.
In the case of `O=c1n(CCO)c(=O)n(CCO)c(=O)n1CCO`, the call was inactive.
As to `CCn1nc(C(=O)O)c(=O)c2cc3c(cc21)OCO3`, the compound was called inactive.
Consider `C1OCOCO1`, for which the compound was classed as inactive.
As to `COC(=O)c1cc(C(=O)OC)cc(S(=O)(=O)O)c1`, the outcome was inactive.
For the compound `C=CCOCC(CC)(CO)COCC=C`, the call was inactive.
As for `Cn1cc(S(C)=O)c(=O)c2ccc(F)cc21` (stereo not given), the entry is “inactive”; as for `CCOC(=O)c1ccc(C)cc1`, “inactive”; as for `Oc1ccc(C2CNCCc3c2cc(O)c(O)c3Cl)cc1` (stereo not given), “inactive”.
Turning to `C=CCCCCCCCCC=O`, the call was inactive.
For the compound `NC(=O)c1cn(Cc2c(F)cccc2F)nn1`, the outcome was inactive.
Regarding `CC(=O)Nc1ccc(S(N)(=O)=O)cc1`, the compound was classed as inactive.
As for `O=C(O)c1ccccc1OP(=O)(O)O`, the entry is “inactive”; as for `C[C@@H]1CCN(C(=O)[C@H](CCCN=C(N)N)NS(=O)(=O)c2cccc3c2NC[C@H](C)C3)[C@@H](C(=O)O)C1`, “inactive”.
Take `CC(=O)OCC(=O)[C@@]1(O)CC[C@H]2[C@@H]3CCC4=CC(=O)CC[C@]4(C)[C@H]3C(=O)C[C@@]21C`: the compound was called inactive.
Next, `CC(C)NCC(O)c1ccc(NS(C)(=O)=O)cc1` (stereo not given): “inactive”; `CCc1ccc(O)c(OC)c1`: “inactive”.
Regarding `CC(C)(C)c1ccc(O)c(O)c1`, the result was inactive.
For the compound `CC(C)(O)C(=O)c1ccccc1`, the compound was called inactive.
Take `COc1c(N2C[C@@H]3CCCN[C@@H]3C2)c(F)cc2c(=O)c(C(=O)O)cn(C3CC3)c12`: the compound was classed as inactive.
As for `CCN1CCC[C@H]1CNC(=O)c1cc(S(N)(=O)=O)ccc1OC`, the entry is “inactive”; as for `NS(=O)(=O)c1ccccc1Cl`, “inactive”.
As for `O=c1cc(-c2ccccc2)oc2ccccc12`, the entry is “inactive”.
Take `Cc1ccc(=O)n(-c2ccccc2)c1`: the outcome was inactive.
`CCOC(C)(C)C`: the compound was called inactive.
As to `CCOC(=O)C(=O)OCC`, the compound was called inactive.
In the case of `CCN1CCC[C@H]1CNC(=O)c1c(O)c(Cl)cc(Cl)c1OC`, the compound was called inactive.
On to `CCOC(=O)Nc1ccc(NCc2ccc(F)cc2)nc1N`, for which the compound was classed as inactive.
As for `CC(C)c1cc2c(cc1S(=O)(=O)O)[C@@]1(C)CCC[C@@](C)(C(=O)O)[C@@H]1CC2`, the entry is “inactive”; as for `CCCCC/C=C\CCC=O`, “inactive”.
In the case of `NC(=O)Nc1ccccc1`, the call was inactive.
As to `OCCOc1ccc(OCCO)cc1`, the call was inactive.
